The results in this text go back to PubChem BioAssay (EPA / NIEHS).

Each structure is given as a SMILES string. Records with an inconclusive call do not appear. Calls of active or inactive are those of the source. How the source made its calls, unless noted: active means hit-call score of the fitted dose curve at least 0.9, where 1 is the maximum; inconclusive means response in the unintended direction; inactive means score below 0.9.

Experiment [1] is described as follows: TAMU_PeakParms_SingleDonor1434_Asystole: Texas A&M University (TAMU) 1.5-hr Human Induced Pluripotent Stem Cell (iPSC)-derived Cardiomyocytes Calcium (Ca+2) Flux Assay for Cardiotoxicity: Asystole (quiescence of beating) (AID 2284328). The essentials: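 Human iPSC-derived cardiomyocytes (donor 1434) were exposed to 0.2, 1, 10 and 100 uM compound in 0.5% DMSO for 90 min at 37C. Ca2+-dye fluorescence gave average peak frequency; POD is EC95, a 95% beat-rate drop versus DMSO.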

Another experiment concerns IYD (gene 389434). Description: CCTE_GLTED_hIYD: CCTE's human Iodotyrosine Deiodinase (xIYD) Inhibition Assay, Great Lakes Toxicology and Ecology Division (GLTED) Lab (AID 2284317).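 Further: cell-free human IYD enzyme made in baculovirus insect cells; iodide freed from monoiodotyrosine measured by cerium arsenite color change at 420 nm.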 Summed up: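 Iodide liberated from monoiodotyrosine by baculovirus-expressed human IYD over 3 h was determined colorimetrically (Sandell-Kolthoff, 420 nm) after Dowex separation; inhibition is loss of signal versus DMSO.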

Experiment [2] deals with Brachyury (BRA) Protein Expression, Deisenroth Lab, TBXT (gene 6862). Put plainly: CCTE_Deisenroth_DEVTOX-GLR_legacy_Bra: (Legacy) CCTE's DevTox GLR-Endo Assay Evaluation of Brachyury (BRA) Protein Expression, Deisenroth Lab (AID 2284329; active means hit-call score of the fitted dose curve at least 0.9, where 1 is the maximum; inactive means score below 0.9). Summed up:
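High-content imaging of fixed RUES2-GLR cells after a 48-hour differentiation with two compound exposures yields percent cells whose Bra signal exceeds pluripotent control median by 5x BMAD; values are baseline-corrected to DMSO.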

Experiment [3] is described as follows: CCTE_Deisenroth_DEVTOX-GLR_legacy_CellCount: (Legacy) Viability Assessment in CCTE's DevTox GLR-Endo Assay, Deisenroth Lab (AID 2284331; active means hit-call score of the fitted dose curve at least 0.9, where 1 is the maximum; inactive means score below 0.9). The note with it: actives raise or lower the signal. Summed up:
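Nuclei count by fluorescence high-content imaging (5 fields/well) after 48 h differentiation of RUES2-GLR cells. Two exposures, 24 h apart; 1 nM - 200 uM series; n=4. Bidirectional fit vs DMSO.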

Experiment [4] is described as follows: CCTE_Mundy_HCI_iCellGluta_NOG_NeuriteLength: CCTE's Neurite Outgrowth Assay in iCellGluta cells for Neurite Length, Mundy Lab (AID 2284318). Summed up:
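Automated high-content imaging of betaIII-tubulin (Alexa Fluor-488) and Hoechst-stained cells gave neurite length, normalized to the DMSO baseline.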

Experiment [5] in a line: CCTE_Mundy_HCI_iCellGluta_NOG_NeuronCount: CCTE's Neurite Outgrowth Assay in iCellGluta cells for Neuron Count, Mundy Lab (AID 2284340).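 Further: cells fixed about 48 h after compound addition.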 Summed up:
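Neuron count read by automated high-content imaging of Hoechst 33342 and betaIII-tubulin/Alexa Fluor-488 labelling in human iPSC glutamatergic neurons. Activity fitted relative to DMSO.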

A short description of experiment [6]: VALA_MIGHUV2_WoundArea: VALA Sciences human Umbilical Vein Endothelial Cell Migration (MIGHUV) Assay, Area of Scratch Wound after Recovery (AID 2284316). Summed up:
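Wound-area endpoint read by fluorescence imaging of Hoechst-stained nuclei after a 24 h recovery period following scratch of HUVEC monolayers (9000 cells/well). Chemicals dosed within 30 min post-scratch, triplicate 6-point series, 0.1% DMSO vehicle; Cytochalasin D positive control.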

A short description of experiment [7]: CCTE_Deisenroth_5AR_NBTE_donor: CCTE's 5alpha-reductase NanoBRET Target Engagement Assay […], Deisenroth Lab (AID 2284319; active means hit-call score of the fitted dose curve at least 0.9, where 1 is the maximum; inactive means score below 0.9). The note with it: actives raise or lower the signal. The essentials: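 Donor NanoLuc luminescence at 460-20 nm is the read-out, serving artifact detection. Transiently expressed SRD5A2-NanoLuc in HEK293T; 5 h total chemical exposure, testosterone tracer added for the final 2 h; fitting bidirectional relative to DMSO baseline.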

Experiment [8] in a line: CCTE_Deisenroth_5AR_NBTE_acceptor: CCTE's 5alpha-reductase NanoBRET Target Engagement Assay - Autofluorescence Screen, Deisenroth Lab (AID 2284321; active means hit-call score of the fitted dose curve at least 0.9, where 1 is the maximum; inactive means score below 0.9;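 further: compound fluorescence in the acceptor channel under 460 nm excitation flags autofluorescence artifacts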). The conditions noted are these: actives raise or lower the signal. The essentials: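 Acceptor fluorescence intensity was read as an artifact-detection endpoint. Test chemicals at an assumed nominal 100 uM were excited at 460 nm across three independent runs. Activity was fitted bidirectionally against DMSO.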

Another experiment concerns SRD5A2 (gene 6716). Put plainly: CCTE_Deisenroth_5AR_NBTE_ratio: CCTE's 5alpha-reductase NanoBRET Target Engagement Assay - Ratio, Deisenroth Lab (AID 2284322; active means hit-call score of the fitted dose curve at least 0.9, where 1 is the maximum; inactive means score below 0.9). The conditions noted are these: actives raise or lower the signal. The essentials: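 SRD5A2-NanoLuc HEK293T; cmpd 10 nM-29.9 uM, 3 h preinc + testosterone tracer 2 h; NanoBRET ratio 650/460; bidirectional fit vs DMSO.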

Experiment [9] in a line: VALA_TUBIPS_Antagonist_CellCount: Viability Assessment in the VALA Sciences human iPS-derived Endothelial Tubule Formation (TUBIPS) Antagonism Assay (AID 2284335).
Experiment [10] can be described thus: VALA_MIGHUV1_ScratchOnly_WoundArea: VALA Sciences human Umbilical Vein Endothelial Cell Migration (MIGHUV) Assay, Area of Scratch Wound Inhibited Recovery (AID 2284336). The essentials:
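Wound area remaining after 24 h recovery imaged by Hoechst nuclear fluorescence in scratched HUVEC cultures, chemicals added within 30 min of scratching across a 6-point series. Gain of signal fitted against 0.1% DMSO; cytochalasin D positive control.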

Experiment [11] can be described thus: VALA_TUBHUV_Agonist_TubuleLength: VALA Sciences human Umbilical Vein Endothelial Tubule Formation (TUBHUV) Agonism Assay (AID 2284337). The essentials:
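Tubule length quantified by CD31 immunofluorescence imaging after fixation. HUVEC-HDF co-cultures (1:3) pre-grown 3 days with 10 ng/ml VEGF, then dosed 3 days in VEGF medium; 0.1 % DMSO vehicle baseline.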

Experiment [12] can be described thus: VALA_TUBIPS_Agonist_CellCount: Viability Assessment in the VALA Sciences human iPS-derived Endothelial Tubule Formation (TUBIPS) Agonism Assay (AID 2284338).
A further experiment has as its system TTR (gene 7276). Description: CCTE_GLTED_hTTR_0.5uM: CCTE's human Transthyretin (hTTR) Inhibition Assay, with 0.5uM TTR, Great Lakes Toxicology and Ecology Division (GLTED) Lab (AID 2284320; active means hit-call score of the fitted dose curve at least 0.9, where 1 is the maximum; inactive means score below 0.9). The essentials:
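Probe (ANSA) displacement from 0.5 uM human transthyretin was followed by fluorescence (ex 380, em 475) after a 2 h incubation with chemical. Activity was scored as signal loss and fitted positively relative to DMSO.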

For the compound `COc1cc2c(c(OC)c1OC)-c1ccc(OC)c(=O)cc1[C@@H](NC(C)=O)CC2`, in experiment [1], the result was inactive.
Consider `NC(=O)NN=Cc1ccc([N+](=O)[O-])o1`, for which the AC50 in the experiment on IYD (gene 389434) was 74.4 µM (active).
Regarding `NNC(=O)c1ccncc1`, the result in experiment [2] and in [3] was inactive.
For the compound `OC(O)(C(F)C(O)(O)C(F)(F)F)C(F)(F)F`, the compound was called inactive in experiment [4] and in experiment [5].
On to `CCN(CC)C(=S)SSC(=S)N(CC)CC`, for which the call in [6], in [1], in experiment [9], in [10], in [11] and in experiment [12] was inactive. Further, the AC50 in experiment [7] is 50 µM (active); in experiment [8], 39.6 µM (active); with SRD5A2 (gene 6716) it was 50 µM (active).
As for `OCCNCCO`, the call in experiment [9], in experiment [10], in [11] and in experiment [12] was inactive.
On to `OC[C@H]1O[C@@](CO)(O[C@H]2O[C@H](CO)[C@@H](O)[C@H](O)[C@H]2O)[C@@H](O)[C@@H]1O`, for which the result in [1] was inactive.
With `FC(F)=C(F)C(F)(F)C(F)(F)C(F)(F)C(F)(F)C(F)(F)C(F)(F)F`, the result in [4] and in experiment [5] was inactive. Also, in the experiment with TTR (gene 7276), the AC50 was 62.1 µM (active).
`O=S(=O)(O)CCC(F)(F)C(F)(F)C(F)(F)C(F)(F)C(F)(F)C(F)(F)F`: the AC50 with TTR (gene 7276) is 5.35 µM (active).
